± gives the standard deviation. The full ranking holds about 5,500 sequences; the median of “pre-steady-state target cleavage rate” is about 0.1, and the highest 2% start at about 0.64. The full list was thinned out, with the highest values kept by preference.
Test system: MIWI (PIWIL1) piRISC loaded with piRNA #2 (30 nt)
Test: pre-steady-state target cleavage rate (min^-1); MIWI and MILI are mouse PIWI proteins and EfPiwi is from a freshwater sponge; tags in brackets are library labels; higher = faster piRNA-guided slicing of the target
Details: guide: piRNA #2 5'p-UUAGGUAACCCAGUAGAUCCAGAGGAAUUC; auxiliary factor: 500 nM mouse GTSF1
Procedure: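 Cleave-'n-Seq: a library of target RNAs (target site embedded in constant flanks, ACAGCATTCCGCGTTAGTGATATCCG... 5' flank; DNA-blocked outside the site) at 0.1 nM was incubated with 1 nM active mouse MILI or MIWI piRISC (synthetic 5'-monophosphorylated piRNA guide) with or without 500 nM mouse GTSF1 at 33 °C for 1 min to 16 h. Uncleaved targets were sequenced and normalised to non-target controls, and the pooled three trials were fitted to a burst-and-steady-state model to give the pre-steady-state cleavage rate (min^-1; k3 is constrained to at most 1e-4). Sequence is the target site only; target names encode pairing extent (gX:gY) and contiguous / 1-mismatch / 2-mismatch / bulge geometry. Fits with R² ≤ 0 are excluded.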

Sequence | pre-steady-state target cleavage rate
CAAUUCCUCACCAUCUACUGGGUUACCUAA | 0.573 ± 0.069
CUAAUCCUCUCGAUCUACUGGGUUACCUAA | 0.631 ± 0.042
CAAUUCCUCUGGAUUUACUGGGUUACCUAA | 0.681 ± 0.062
CUUAUCCUCUGGUUCUACUGGGUUACCUAA | 0.607 ± 0.047
CUAUUCCUCUGGUUCUACUGGGUUACGUAA | 0.629 ± 0.059
CAAUUCCUGUGGAUCUACUGGGUUACGUAA | 0.428 ± 0.075
CUUAACCUGUGGAUCUACUGGGUAACCUAA | 0.0751 ± 0.013
GAAUUCCUCUGGAACUACUGGGUUUCCUAA | 0.646 ± 0.21
CUUUUCCUCUGGAUCUAGAGGGUUACCUAA | 0.022 ± 0.0052
GAAUUCCUCUGGAUGUACAGGGUUACCUAA | 0.413 ± 0.029
CUAUUCCUCUGGAUUCUACUGGGUUACCUAA | 0.346 ± 0.047
CUAUUCCUCUGGAUAUACUGGGUUACCUAA | 0.772 ± 0.057
CUUAUCCUCUCGAUCUACUGGGUUACCUAA | 0.561 ± 0.04
CUUAUCGUCUGGAUCUACUGGGUUACCUUA | 0.295 ± 0.066
CUUUACCUCUGGUUCUACUGGGUUACCUAA | 0.514 ± 0.043
CAUUUCCUCUGGAUCUACUGGGUUACGUAA | 0.622 ± 0.062
GAAUUCCUCUCGAUGUACUGGGUUACCUAA | 0.645 ± 0.052
CAAUUCCUCUGGCAUCUACUGGGUUACCUAA | 0.636 ± 0.17
CUUAUCCUCUGGAUCUACUGGGAUUCCUAA | 0.103 ± 0.04
CUUUUCCUCUGGAUCUACACCGUUACCUAA | 0.0786 ± 0.0085
CGAUUCCUCUGGAUCUACUGGGUUACCUAA | 0.329 ± 0.048
CUUAACCUCUGGAUCUACUGGUUACCUAA | 0.0564 ± 0.012
CUUAUCCUCUGGAUCAUCUGGGUUACCUAA | 0.246 ± 0.028
CAAUUCCUCUGGAUCUUCUGGGUUACCUAA | 0.49 ± 0.065

Sequence | pre-steady-state target cleavage rate
CUUAACCUCUGGAUCUACUGAGUUACCUAA | 0.646 ± 0.047
GAAUUCCUCUUGGAUCUACUGGGUUACCUAA | 0.402 ± 0.042
CAAUUCCUCUGGAACUACUGGGUUACGUAA | 0.517 ± 0.048
CUUUUCCUCUCCAUCUACUGGGUUACCUAA | 0.554 ± 0.044
CUUAACCUCUCGAUCUACUGGGUUACCUUA | 0.373 ± 0.034
CAAUUCCUCUGGAACUACUGGGUUACCAAA | 0.289 ± 0.055
CUAUUCCUCUGGCAUCUACUGGGUUACCUAA | 0.399 ± 0.1
CUAUUCCUCUGGAUCUACUGGUUACCUAA | 0.104 ± 0.026
GAAUUCCUCUGCUUCUACUGGGUUACCUAA | 0.48 ± 0.04
GAAUUCCUCUGGAUCUUCUGGGUUACCUAA | 0.274 ± 0.047
CUAUUCCUCUGGAUCAACUGGGUUACCUAA | 0.44 ± 0.051
GAAUUCCUCACCAUCUACUGGGUUACCUAA | 0.455 ± 0.051
CAAUUCGUCUGGAUCUACUGCGUUACCUAA | 0.376 ± 0.044
CUUUUCCUCUCGAUCUACUGGGUUACCUAA | 0.602 ± 0.04
GAAUUCCUCUCGGAUCUACUGGGUUACCUAA | 0.442 ± 0.048
CUAUUCCUCUCGAUCUACUGGGUUACGUAA | 0.935 ± 0.047
CAAUUCCUCUGGAUCUACUGGGUUACCAUAA | 0.588 ± 0.078
CAAUUCCUCUGGUUCUACUCGGUUACCUAA | 0.167 ± 0.014
GAAUUCCUCUGGAUCUAGUGGGAUACCUAA | 0.0616 ± 0.011
CUAUUCCUCUGGAUGUACUGGGUUACCUAA | 0.533 ± 0.041
CAAUUCCACUCGAUCUACUGGGUUACCUAA | 0.798 ± 0.047
CAAUUCCUCUGGAUGUACUGGGUUACCUAA | 0.578 ± 0.054
CUUAUCCUCUGGAUCUACUGGGUUACAUAA | 0.742 ± 0.048
GAAAUCCUCUGGUUCUACUGGGUUACCUAA | 0.624 ± 0.05

Sequence | pre-steady-state target cleavage rate
GAAUUCCACUGGAUCUACUGGGUUAGCUAA | 0.668 ± 0.12
CUUAUCCUGUGGAUCUACUGGGUUACCAAA | 0.166 ± 0.038
CUAUACCUCUGGAUCUACUGGGUUACCUAA | 0.544 ± 0.084
CAAUACGUCUGGAUCUACUGGGUUACCUAA | 0.494 ± 0.053
CUAUUCCUCUCGAUGUACUGGGUUACCUAA | 0.636 ± 0.045
CUUUUCCUCUGGAUCUACUGGGUUACGUUA | 0.374 ± 0.044
CUAAACCUCUGGAUCUACUGGGUUACCUAA | 0.266 ± 0.04
CUAUUCCUCUAGGAUCUACUGGGUUACCUAA | 0.278 ± 0.041
CUUUUCCUCUGGAUCUACUGGGAUUCCUAA | 0.087 ± 0.033
CUUUACCUCUCGAUCUACUGGGUUACCUAA | 0.47 ± 0.033
GAAUUCCUCAGGUUCUACUGGGUUACCUAA | 0.539 ± 0.049
CUAUUCCUCACGAUCUACUGGGUUACCUAA | 0.659 ± 0.042
CAUUUCCUCUGGUUCUACUGGGUUACCUAA | 0.772 ± 0.046
CUUAAGGACGGGAUCUACUGGGUUACCUAA | 0.0681 ± 0.038
CUAUACCUCUGGAUCUACUGCGUUACCUAA | 0.732 ± 0.066
CAAUUCCUCUGGAUCUACUGCGUUACCUAA | 0.593 ± 0.069
CAAUACCUCUGGAUCUACUGCGUUACCUAA | 0.488 ± 0.063
GAAUUCCUCUGGAUCUACUGCGUUACCUAA | 0.469 ± 0.056
CAAUUCCUCUAGGAUCUACUGGGUUACCUAA | 0.434 ± 0.048
GAAUUCCUCUGGAUCUAGUGGGUUUCCUAA | 0.108 ± 0.019
CUAAUCCUCUGGAUCUACUGGGUUACCUAA | 0.412 ± 0.061
CAAAUCCUCAGGAUCUACUGGGUUACCUAA | 0.754 ± 0.059
CUUAAGGACUGGAUCUACUGGGUUACCGUAA | 0.0402 ± 0.032
GUAUUCCUCAGGAUCUACUGGGUUACCUAA | 0.0863 ± 0.033

Sequence | pre-steady-state target cleavage rate
CAAUUCCUCUGGAUCUACUGGGUUACGUAA | 0.598 ± 0.065
GAAUUCCUCUGGAUCUGCUGGGUUACCUAA | 0.213 ± 0.044
GUAUUCCUCUCGAUCUACUGGGUUACCUAA | 0.193 ± 0.044
CUUAUCCUCUGGAUCUACUGGGUUACCAUA | 0.497 ± 0.069
GAAUUCCUCUGGAUCUACUGGGUGACCUAA | 0.244 ± 0.038
CUUUUCCUCUCGUUCUACUGGGUUACCUAA | 0.519 ± 0.041
GAAUUCCUCAGGAUCUACUGGGUUACGUAA | 0.738 ± 0.062
GAAUUCCUCUAGGAUCUACUGGGUUACCUAA | 0.348 ± 0.074
CUUAAGGUCUGGAACUACUGGCUUACCUAA | 0.027 ± 0.022
CUUUUCCUCUGCAUCUACUGGGAUACCUAA | 0.128 ± 0.018
CUAAUCCUCUGGAUCUACUGGGUUACGUAA | 0.66 ± 0.052
CUAUUCCUCUGGAUUUACUGGGUUACCUAA | 0.529 ± 0.048
CUUAAGCUCUCGAUCUACAGGGUUACCUAA | 0.185 ± 0.012
CAAUUCCUCUGGAUUACUGGGUUACCUAA | 0.692 ± 0.054
CAAUUCCUCUGAUCUACUGGGUUACCUAA | 0.528 ± 0.061
CAAUUCCUCUGGAACUACUGGGUUUCCUAA | 0.348 ± 0.1
CUAUUCCACUCGAUCUACUGGGUUACCUAA | 0.703 ± 0.037
GAAUUCCUCUGGAUCUACUCGCUUACCUAA | 0.00392 ± 0.0028
CUUAACCACUGGAUCUACUCGGUUACCUAA | 0.0483 ± 0.01
CAUUUCCUCUCGAUCUACUGGGUUACCUAA | 0.808 ± 0.052
CAAUUCCUUGGAUCUACUGGGUUACCUAA | 0.45 ± 0.061

— the supplement of paper PMC10338343
